Results as given in PubChem BioAssay (EPA / NIEHS).
“And” between values parts separate entries of the source, which are not always exact repeats. Equal entries are not always repeated. Results filed as inconclusive are left out. Some compounds were tested as several samples or in several runs, with calls that do not always agree. The source made the active and inactive calls. The calls were made as follows: active = hit-call score of the fitted dose curve at least 0.9, where 1 is the maximum; inconclusive = response in the unintended direction; inactive = score below 0.9.

Columns and labels:
AR (gene 367) = AR (gene 367) (UniProt P10275); experiment: ACEA_AR_antagonist_80hr: ACEA Biosciences xCELLigence Real-Time Cell Analysis on Androgen Receptor Antagonism for Proliferation (AID 2283787);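 also: 22Rv1 human prostate cancer cells with growth followed by electrical impedance; hits lower the impedance growth signal relative to DMSO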
How it was run: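 Measures real-time proliferation of 22Rv1 prostate cancer cells by electrode impedance at 80 hours after dosing. Test articles ran at eight concentrations (1:4 steps, top 100 uM final) in biological duplicate.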

[1] = ATG_M_06_XSP2: Attagene TRANS-FACTORIAL Multi-Species (XSP2) HepG2 Assay for M06 Transcription Factor (Internal Marker) (AID 2283811);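 also: hits are increases in signal above the DMSO baseline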
How it was run: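 Readout: fluorescent reporter-mRNA peaks by capillary electrophoresis after RT-PCR and HpaI digest, scored upward relative to DMSO. Transfected HepG2, 24 h chemical exposure, with 3 nM 6-alpha-fluorotestosterone and 1.5 nM norgestrel added.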

[2] = test system: turtle Estrogen Receptor (ERa), gene 101933533; experiment: ATG_trERa_XSP2: Attagene TRANS-FACTORIAL Multi-Species (XSP2) HepG2 Assay for turtle Estrogen Receptor (ERa) (AID 2283812);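 also: actives raise reporter signal above DMSO so AC50 reflects agonist activity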
How it was run: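 Readout is reporter mRNA quantified by RT-PCR with capillary electrophoresis after 24 h compound exposure, increase relative to DMSO. Uses transiently transfected human HepG2 liver cells carrying a chimeric turtle ERa-Gal4 receptor driving GAL4-UAS reporters.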

[3] = target: Estrogen receptor beta (Homo sapiens) (UniProt Q92731); experiment: ATG_hERb_XSP1: Attagene TRANS-FACTORIAL Multi-Species (XSP1) HepG2 Assay for human Estrogen Receptor (ESR2) (AID 2283788)
How it was run: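 Transient MRTU transfection of HepG2; ERβ–GAL4 TRANS format; 24 h dosing; 3 nM 6α-fluorotestosterone co-added; RNA → RT-PCR → 6-FAM primer extension → CE; activity vs DMSO.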

[4] = ATG_M_06_XSP1: Attagene TRANS-FACTORIAL Multi-Species (XSP1) HepG2 Assay for M06 Transcription Factor (Internal Marker) (AID 2283790)
How it was run: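 This background-control readout tracks M06 reporter mRNA, measured by RT-PCR and capillary electrophoresis. HepG2 cells transiently carrying the GAL4-UAS reporter panel were dosed for 24 h with 3 nM 6-alpha-fluorotestosterone added for partial AR stimulation; increases were scored relative to DMSO.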

[5] = ATG_M_61_XSP1: Attagene TRANS-FACTORIAL Multi-Species (XSP1) HepG2 Assay for M61 Transcription Factor (Internal Marker) (AID 2283797)
How it was run: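 Background-control readout: reporter transcripts measured by RT-PCR and capillary electrophoresis 24 h after dosing transiently transfected HepG2 multi-reporter cells, with 3 nM 6-alpha-fluorotestosterone present. Fitted in the positive direction relative to DMSO.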

[6] = target: Peroxisome proliferator-activated receptor gamma (Homo sapiens) (UniProt P37231); experiment: ATG_hPPARg_XSP1: Attagene TRANS-FACTORIAL Multi-Species (XSP1) HepG2 Assay for human Peroxisome Proliferator-activated Receptor gamma (PPARg) (AID 2283800)
How it was run: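 Reporter mRNA induction, measured by RT-PCR with capillary electrophoresis 24 h after dosing, scored as gain over DMSO. Transfected HepG2 cells express exogenous NR-Gal4 chimeras driving GAL4-UAS reporters; medium includes 3 nM 6-alpha-fluorotestosterone.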

[7] = test system: zebrafish Peroxisome Proliferator-activated Receptor gamma (PPARg), gene 557037; experiment: ATG_zfPPARg_XSP1: Attagene TRANS-FACTORIAL Multi-Species (XSP1) HepG2 Assay for zebrafish Peroxisome Proliferator-activated Receptor gamma (PPARg) (AID 2283801)
How it was run: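 Trans-activation readout of chimeric zebrafish PPARg–GAL4 in transiently transfected human HepG2 cells, 24 h chemical exposure (medium includes 3 nM 6-alpha-fluorotestosterone). Reporter transcripts measured by RT-PCR and capillary electrophoresis, fitted as gain over DMSO.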

[8] = target: mouse Peroxisome Proliferator-activated Receptor gamma (PPARg), Pparg (gene 19016) (UniProt P37238); experiment: ATG_mPPARg_XSP1: Attagene TRANS-FACTORIAL Multi-Species (XSP1) HepG2 Assay for mouse Peroxisome Proliferator-activated Receptor gamma (PPARg) (AID 2283802)
How it was run: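 Readout is reporter mRNA induction, measured by RT-PCR with 6-FAM labelling, HpaI digestion and capillary electrophoresis, 24 h post-dose relative to DMSO. Transient multi-reporter transfection of human HepG2 with mouse PPARg–GAL4 fusion; 3 nM 6-alpha-fluorotestosterone included.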

[9] = target: Nuclear receptor subfamily 1 group I member 2 (Mus musculus) (UniProt O54915); experiment: ATG_mPXR_XSP1: Attagene TRANS-FACTORIAL Multi-Species (XSP1) HepG2 Assay for mouse Pregnane X Receptor (PXR) (AID 2283803)
How it was run: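 Transiently transfected HepG2 cells expressing a receptor-Gal4 chimera drive a GAL4-UAS reporter; 3 nM 6-alpha-fluorotestosterone included. Reporter mRNA read 24 h post-dose by RT-PCR and capillary electrophoresis; gain of signal relative to DMSO.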

[10] = target: frog Thyroid hormone Receptor alpha (TRa), thra-a (gene 397942) (UniProt P15204); experiment: ATG_frTRa_XSP1: Attagene TRANS-FACTORIAL Multi-Species (XSP1) HepG2 Assay for frog Thyroid hormone Receptor alpha (TRa) (AID 2283804)
How it was run: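 Reporter transcript induction, measured by RT-PCR with 6-FAM labelling and capillary electrophoresis, 24 hr after dosing transiently transfected HepG2 cells expressing a frog TRa-GAL4 fusion; medium contained 3 nM 6-alpha-fluorotestosterone; increase over DMSO scored.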

[11] = target: human Thyroid hormone Receptor alpha (TRa), THRA (gene 7067) (UniProt P10827); experiment: ATG_hTRa_XSP1: Attagene TRANS-FACTORIAL Multi-Species (XSP1) HepG2 Assay for human Thyroid hormone Receptor alpha (TRa) (AID 2283805)
How it was run: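 Reporter transcripts from the human TRa-Gal4 TRANS unit quantified by RT-PCR, fluorescent labeling and capillary electrophoresis after 24 hours of chemical exposure in transfected HepG2 cells; medium contains 3 nM 6-alpha-fluorotestosterone. Positive direction fit against DMSO.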

[12] = test system: turtle Thyroid Hormone Receptor, alpha (TRa), gene 101949057; experiment: ATG_trTRa_XSP1: Attagene TRANS-FACTORIAL Multi-Species (XSP1) HepG2 Assay for turtle Thyroid Hormone Receptor, alpha (TRa) (AID 2283806)
How it was run: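 After 24 h chemical exposure, reporter transcripts were measured by RT-PCR with fluorescent primer extension, HpaI digestion and capillary electrophoresis. Cells were transiently transfected HepG2 expressing exogenous NR-Gal4 chimeras; medium contained 3 nM 6-alpha-fluorotestosterone; fitted upward relative to DMSO.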

[13] = target: human Thyroid hormone Receptor beta (TRb), THRB (gene 7068) (UniProt P10828); experiment: ATG_hTRb_XSP1: Attagene TRANS-FACTORIAL Multi-Species (XSP1) HepG2 Assay for human Thyroid hormone Receptor beta (TRb) (AID 2283808)
How it was run: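 Readout is reporter mRNA induction measured by RT-PCR, fluorescent labelling and capillary electrophoresis, fitted upward relative to DMSO. Transiently transfected human HepG2 cells expressing NR-Gal4 chimeras were dosed for 24 h, medium containing 3 nM 6-alpha-fluorotestosterone.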

[14] = target: zebrafish Thyroid Hormone Receptor beta (TRb), thrb (gene 30607) (UniProt Q9PVE4); experiment: ATG_zfTRb_XSP1: Attagene TRANS-FACTORIAL Multi-Species (XSP1) HepG2 Assay for zebrafish Thyroid Hormone Receptor beta (TRb) (AID 2283809)
How it was run: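 HepG2 cells transiently transfected with multiplexed GAL4-UAS reporter units expressing chimeric zebrafish TRb–Gal4. Dosed 24 h with 3 nM 6-alpha-fluorotestosterone present; reporter mRNA measured by RT-PCR, HpaI digestion and capillary electrophoresis; gain of signal versus DMSO.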

[15] = ATG_XTT_Cytotoxicity_XSP1: Cytotoxicity Assessment in the Attagene TRANS-FACTORIAL Multi-Species (XSP1) HepG2 Assay (AID 2283810)
How it was run: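 XTT viability readout taken at 24 hours post-dosing in HepG2 liver cells co-treated with 3 nM 6-alpha-fluorotestosterone. Signal loss relative to DMSO controls reflects cytotoxicity.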

[16] = ATG_M_19_XSP1: Attagene TRANS-FACTORIAL Multi-Species (XSP1) HepG2 Assay for M19 Transcription Factor (Internal Marker) (AID 2283798)
How it was run: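 Readout is reporter mRNA induction quantified via RT-PCR, 6-FAM labeling, HpaI digestion and capillary electrophoresis, fitted in the positive direction versus DMSO baseline. Transfected HepG2 cells exposed 24 h, medium including 3 nM 6-alpha-fluorotestosterone.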

[17] = ATG_M_32_XSP1: Attagene TRANS-FACTORIAL Multi-Species (XSP1) HepG2 Assay for M32 Transcription Factor (Internal Marker) (AID 2283799)
How it was run: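 Reporter transcripts from the M32 internal-control unit measured by RT-PCR, FAM labelling, HpaI digestion and capillary electrophoresis after 24 h compound exposure of transfected HepG2, 3 nM 6-alpha-fluorotestosterone included; DMSO baseline, positive-direction fit.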

[18] = target: zebrafish Thyroid Hormone Receptor alpha (TRa), thraa (gene 30670) (UniProt Q98867); experiment: ATG_zfTRa_XSP1: Attagene TRANS-FACTORIAL Multi-Species (XSP1) HepG2 Assay for zebrafish Thyroid Hormone Receptor alpha (TRa) (AID 2283807)
How it was run: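 Reporter transcripts driven by a chimeric zebrafish TRa–Gal4 protein were measured by RT-PCR with fluorescent labelling and capillary electrophoresis. These came from transiently transfected HepG2 cells after 24 h chemical exposure, with 3 nM 6-alpha-fluorotestosterone added; baseline was DMSO.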

[19] = target: GAL4 Transcription Factor (Internal Marker), GAL4 (gene 855828) (UniProt P04386); experiment: ATG_GAL4_XSP1: Attagene TRANS-FACTORIAL Multi-Species (XSP1) HepG2 Assay for GAL4 Transcription Factor (Internal Marker) (AID 2283789)
How it was run: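 This background-control endpoint measures GAL4-driven reporter mRNA via RT-PCR and capillary electrophoresis of labelled fragments. Transiently transfected HepG2 cells were treated 24 h, with 3 nM 6-alpha-fluorotestosterone included, and gain-of-signal was fitted against DMSO.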

Measured: AC50

Chain of frog Thyroid hormone Receptor alpha (TRa), thra-a (gene 397942) (P15204 whole entry, looked up, the tested form may be a part): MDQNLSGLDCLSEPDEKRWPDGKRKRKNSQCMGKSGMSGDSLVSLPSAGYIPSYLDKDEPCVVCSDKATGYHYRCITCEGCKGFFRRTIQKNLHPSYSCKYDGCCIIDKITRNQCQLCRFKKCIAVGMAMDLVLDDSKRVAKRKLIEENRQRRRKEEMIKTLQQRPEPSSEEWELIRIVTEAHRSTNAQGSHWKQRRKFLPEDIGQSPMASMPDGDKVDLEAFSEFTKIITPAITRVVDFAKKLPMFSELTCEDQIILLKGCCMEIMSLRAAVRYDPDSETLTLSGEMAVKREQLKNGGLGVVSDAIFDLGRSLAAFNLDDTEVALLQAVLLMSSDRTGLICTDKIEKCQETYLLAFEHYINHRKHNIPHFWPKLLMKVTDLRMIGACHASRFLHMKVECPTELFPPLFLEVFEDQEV
Chain of Estrogen receptor beta (Homo sapiens) (Q92731 whole entry, looked up, the tested form may be a part): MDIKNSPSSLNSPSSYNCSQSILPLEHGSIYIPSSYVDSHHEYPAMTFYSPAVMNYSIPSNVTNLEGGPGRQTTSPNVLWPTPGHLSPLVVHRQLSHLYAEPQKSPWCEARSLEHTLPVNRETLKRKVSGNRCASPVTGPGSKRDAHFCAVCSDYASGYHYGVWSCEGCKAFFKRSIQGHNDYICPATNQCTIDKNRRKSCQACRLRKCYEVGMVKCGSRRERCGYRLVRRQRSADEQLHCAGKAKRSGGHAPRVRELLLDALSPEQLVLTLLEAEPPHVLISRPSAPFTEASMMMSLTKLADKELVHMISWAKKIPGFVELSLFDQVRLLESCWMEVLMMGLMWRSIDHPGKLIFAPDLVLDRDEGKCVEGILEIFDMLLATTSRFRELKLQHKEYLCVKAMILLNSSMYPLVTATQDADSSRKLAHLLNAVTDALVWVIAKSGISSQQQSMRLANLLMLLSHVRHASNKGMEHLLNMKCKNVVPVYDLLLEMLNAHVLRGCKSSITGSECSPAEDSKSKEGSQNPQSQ
Chain of zebrafish Thyroid Hormone Receptor alpha (TRa), thraa (gene 30670) (Q98867 whole entry, looked up, the tested form may be a part): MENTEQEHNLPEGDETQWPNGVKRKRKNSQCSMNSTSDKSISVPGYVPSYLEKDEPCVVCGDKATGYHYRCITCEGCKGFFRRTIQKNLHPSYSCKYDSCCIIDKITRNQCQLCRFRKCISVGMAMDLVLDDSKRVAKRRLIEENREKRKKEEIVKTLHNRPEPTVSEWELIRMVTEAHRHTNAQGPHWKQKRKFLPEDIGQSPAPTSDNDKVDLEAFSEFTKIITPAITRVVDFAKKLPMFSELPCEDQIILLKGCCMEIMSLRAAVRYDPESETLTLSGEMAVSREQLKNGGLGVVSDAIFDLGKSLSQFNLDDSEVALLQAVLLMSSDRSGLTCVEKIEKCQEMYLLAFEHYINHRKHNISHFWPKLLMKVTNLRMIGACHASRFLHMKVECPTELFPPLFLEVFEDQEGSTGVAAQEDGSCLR
Chain of GAL4 Transcription Factor (Internal Marker), GAL4 (gene 855828) (P04386 whole entry, looked up, the tested form may be a part): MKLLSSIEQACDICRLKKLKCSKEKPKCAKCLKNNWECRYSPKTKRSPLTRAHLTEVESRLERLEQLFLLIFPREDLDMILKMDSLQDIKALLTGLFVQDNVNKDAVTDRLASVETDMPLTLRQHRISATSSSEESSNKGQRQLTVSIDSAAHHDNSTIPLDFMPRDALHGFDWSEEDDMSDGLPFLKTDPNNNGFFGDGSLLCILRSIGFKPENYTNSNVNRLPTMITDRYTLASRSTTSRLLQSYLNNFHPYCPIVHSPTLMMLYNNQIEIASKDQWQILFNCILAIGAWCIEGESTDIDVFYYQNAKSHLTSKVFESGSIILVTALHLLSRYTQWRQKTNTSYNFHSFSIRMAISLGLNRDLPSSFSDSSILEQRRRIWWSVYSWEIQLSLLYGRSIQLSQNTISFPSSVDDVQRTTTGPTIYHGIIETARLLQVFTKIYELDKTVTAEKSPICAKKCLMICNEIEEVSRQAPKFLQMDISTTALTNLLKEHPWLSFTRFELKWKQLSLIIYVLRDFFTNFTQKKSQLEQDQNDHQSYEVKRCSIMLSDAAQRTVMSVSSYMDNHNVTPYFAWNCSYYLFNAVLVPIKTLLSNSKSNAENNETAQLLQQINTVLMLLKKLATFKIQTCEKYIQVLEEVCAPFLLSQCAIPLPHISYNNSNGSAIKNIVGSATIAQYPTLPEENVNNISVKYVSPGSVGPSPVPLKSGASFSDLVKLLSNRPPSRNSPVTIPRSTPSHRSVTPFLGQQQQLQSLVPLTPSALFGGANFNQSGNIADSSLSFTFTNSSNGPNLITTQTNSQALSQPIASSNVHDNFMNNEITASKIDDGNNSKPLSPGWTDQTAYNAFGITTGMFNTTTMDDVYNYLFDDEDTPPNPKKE
Chain of zebrafish Thyroid Hormone Receptor beta (TRb), thrb (gene 30607) (Q9PVE4 whole entry, looked up, the tested form may be a part): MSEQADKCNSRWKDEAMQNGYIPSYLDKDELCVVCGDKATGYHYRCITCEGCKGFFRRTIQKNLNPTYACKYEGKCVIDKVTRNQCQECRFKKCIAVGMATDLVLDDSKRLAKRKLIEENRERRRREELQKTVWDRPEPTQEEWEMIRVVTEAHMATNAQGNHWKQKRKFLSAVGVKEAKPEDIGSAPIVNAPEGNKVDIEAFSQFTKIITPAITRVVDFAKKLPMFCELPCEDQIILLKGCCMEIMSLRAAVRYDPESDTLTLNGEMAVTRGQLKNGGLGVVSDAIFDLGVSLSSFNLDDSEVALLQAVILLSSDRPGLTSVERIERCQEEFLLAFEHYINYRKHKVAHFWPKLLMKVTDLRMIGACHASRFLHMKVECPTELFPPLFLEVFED
Chain of Nuclear receptor subfamily 1 group I member 2 (Mus musculus) (O54915 whole entry, looked up, the tested form may be a part): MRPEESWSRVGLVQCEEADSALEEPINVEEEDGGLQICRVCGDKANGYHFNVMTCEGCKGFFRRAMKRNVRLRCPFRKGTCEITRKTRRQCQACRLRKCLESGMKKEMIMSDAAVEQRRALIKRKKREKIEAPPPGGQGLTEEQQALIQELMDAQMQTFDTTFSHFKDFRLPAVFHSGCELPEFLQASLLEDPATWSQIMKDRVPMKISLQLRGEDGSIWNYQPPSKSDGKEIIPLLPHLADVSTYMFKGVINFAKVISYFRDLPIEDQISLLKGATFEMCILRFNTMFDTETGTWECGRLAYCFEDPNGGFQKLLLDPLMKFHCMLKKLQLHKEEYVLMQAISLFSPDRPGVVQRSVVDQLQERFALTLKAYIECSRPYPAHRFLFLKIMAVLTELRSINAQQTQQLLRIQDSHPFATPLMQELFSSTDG
Chain of AR (gene 367) (P10275 whole entry, looked up): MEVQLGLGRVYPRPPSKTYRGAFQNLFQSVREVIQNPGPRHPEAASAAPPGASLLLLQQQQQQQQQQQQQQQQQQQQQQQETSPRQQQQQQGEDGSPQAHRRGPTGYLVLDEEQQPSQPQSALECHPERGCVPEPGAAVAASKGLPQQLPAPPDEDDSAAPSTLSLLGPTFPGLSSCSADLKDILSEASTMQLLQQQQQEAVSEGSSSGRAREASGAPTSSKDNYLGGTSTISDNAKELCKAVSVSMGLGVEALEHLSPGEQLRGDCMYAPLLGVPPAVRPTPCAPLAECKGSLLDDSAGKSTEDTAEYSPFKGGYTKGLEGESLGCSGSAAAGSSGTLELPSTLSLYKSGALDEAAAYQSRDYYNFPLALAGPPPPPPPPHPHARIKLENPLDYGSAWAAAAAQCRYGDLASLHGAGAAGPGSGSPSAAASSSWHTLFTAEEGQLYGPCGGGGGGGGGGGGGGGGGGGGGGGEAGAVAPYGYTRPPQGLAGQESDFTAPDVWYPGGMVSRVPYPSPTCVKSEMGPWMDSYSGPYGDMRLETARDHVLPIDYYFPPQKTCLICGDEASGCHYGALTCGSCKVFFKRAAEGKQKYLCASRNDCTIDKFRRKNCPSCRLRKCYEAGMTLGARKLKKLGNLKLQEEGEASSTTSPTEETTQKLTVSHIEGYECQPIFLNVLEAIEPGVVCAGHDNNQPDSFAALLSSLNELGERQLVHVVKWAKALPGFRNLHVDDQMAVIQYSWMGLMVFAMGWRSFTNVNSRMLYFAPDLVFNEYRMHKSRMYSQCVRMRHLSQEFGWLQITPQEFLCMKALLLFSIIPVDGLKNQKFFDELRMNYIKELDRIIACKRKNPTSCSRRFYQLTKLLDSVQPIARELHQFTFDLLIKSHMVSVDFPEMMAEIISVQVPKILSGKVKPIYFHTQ
Chain of mouse Peroxisome Proliferator-activated Receptor gamma (PPARg), Pparg (gene 19016) (P37238 whole entry, looked up, the tested form may be a part): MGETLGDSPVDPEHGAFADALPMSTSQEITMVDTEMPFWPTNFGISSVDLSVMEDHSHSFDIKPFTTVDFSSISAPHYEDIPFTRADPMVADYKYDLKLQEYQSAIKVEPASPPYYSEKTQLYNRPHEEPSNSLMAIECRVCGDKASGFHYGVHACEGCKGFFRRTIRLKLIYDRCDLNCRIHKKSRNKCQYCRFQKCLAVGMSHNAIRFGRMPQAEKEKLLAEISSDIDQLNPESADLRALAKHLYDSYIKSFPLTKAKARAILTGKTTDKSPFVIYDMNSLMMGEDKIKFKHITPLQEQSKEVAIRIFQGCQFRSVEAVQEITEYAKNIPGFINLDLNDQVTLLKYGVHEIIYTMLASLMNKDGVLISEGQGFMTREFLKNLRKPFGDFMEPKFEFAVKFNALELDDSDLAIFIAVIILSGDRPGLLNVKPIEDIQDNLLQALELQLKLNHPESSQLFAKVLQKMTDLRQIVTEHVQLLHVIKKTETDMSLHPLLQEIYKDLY
Chain of human Thyroid hormone Receptor beta (TRb), THRB (gene 7068) (P10828 whole entry, looked up, the tested form may be a part): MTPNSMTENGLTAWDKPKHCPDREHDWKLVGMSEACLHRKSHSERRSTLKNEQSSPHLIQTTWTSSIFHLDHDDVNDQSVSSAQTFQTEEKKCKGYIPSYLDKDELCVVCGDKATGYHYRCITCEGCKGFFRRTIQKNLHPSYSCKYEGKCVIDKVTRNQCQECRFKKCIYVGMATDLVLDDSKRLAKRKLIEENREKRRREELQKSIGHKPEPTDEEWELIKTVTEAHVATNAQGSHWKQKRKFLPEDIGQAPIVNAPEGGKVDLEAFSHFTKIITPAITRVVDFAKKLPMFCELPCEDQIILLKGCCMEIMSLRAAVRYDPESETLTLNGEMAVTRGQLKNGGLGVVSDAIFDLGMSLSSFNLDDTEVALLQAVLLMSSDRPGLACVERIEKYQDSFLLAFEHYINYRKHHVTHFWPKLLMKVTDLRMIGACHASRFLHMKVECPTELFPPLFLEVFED

COC(=O)N(C(=O)N1CO[C@@]2(C(=O)OC)Cc3cc(Cl)ccc3C2=N1)c1ccc(OC(F)(F)F)cc1
active: AR (gene 367) 40 µM

COC(=O)c1c(C(F)F)nc(C(F)(F)F)c(C2=NCCS2)c1CC(C)C
inactive: AR (gene 367)

C=C(C)CN(CC)c1c([N+](=O)[O-])cc(C(F)(F)F)cc1[N+](=O)[O-]
active: [2] 4.03 µM and 12.5 µM
inactive: [1]

CCN(CC)C(=O)C(C)Oc1cccc2ccccc12 (stereo not given)
active: [3] 100 µM | [6] 48.4 µM | [8] 20.7 µM | [9] 1.27 µM | [2] 10.5 µM
not listed: AR (gene 367) | [16] | [17] | [18] | [19]
inactive: all other assays above

Nc1c(Cl)c(F)nc(OCC(=O)O)c1Cl
inactive: AR (gene 367)

Cc1c(COC(=O)[C@@H]2[C@H](/C=C(\Cl)C(F)(F)F)C2(C)C)cccc1-c1ccccc1
active: [3] 100 µM | [8] 42.5 µM | [9] 2.23 µM | [2] 38.7 µM
inactive: [4] | [5] | [16] | [17] | [6] | [12] | [18]

COP(=S)(OC)SCn1nnc2ccccc2c1=O
active: AR (gene 367) 83.1 µM | [2] 16.4 µM
inactive: [1] | [2]

CCCCC(O)(Cn1cncn1)c1ccc(Cl)cc1Cl (stereo not given)
active: AR (gene 367) 57.3 µM

CC1(C)C(C=C(Cl)Cl)C1C(=O)OC(C#N)c1cccc(Oc2ccccc2)c1 (stereo not given)
inactive: [19] | [16] | [17] | [12] | [13] | [14] | [1]
active: [3] 66.8 µM | [6] 4.23 µM | [7] 3.54 µM | [8] 13.5 µM | [9] 0.579 µM | [2] 18 µM

N#Cc1c[nH]cc1-c1cccc2c1OC(F)(F)O2
inactive: [1]
active: [2] 2.37 µM and 1.02 µM

Cc1cnc(C2=NC(C)(C(C)C)C(=O)N2)c(C(=O)O)c1 (stereo not given)
inactive: AR (gene 367)

CCCCOCN(C(=O)CCl)c1c(CC)cccc1CC
active: AR (gene 367) 75.7 µM

CC(C)NC(=O)N1CC(=O)N(c2cc(Cl)cc(Cl)c2)C1=O
active: [6] 31.3 µM | [8] 30.4 µM | [9] 12 µM
not listed: AR (gene 367) | [3] | [4] | [5] | [7] | [11] | [18]
inactive: all other assays above

CC(C)N1C(=O)N(c2ccccc2)CSC1=NC(C)(C)C
active: AR (gene 367) 50 µM

CCOP(=O)(OCC)Oc1nc(Cl)c(Cl)cc1Cl
active: AR (gene 367) 76 µM

CSC(=O)c1c(C(F)F)nc(C(F)(F)F)c(C(=O)SC)c1CC(C)C
active: [6] 7.26 µM | [8] 3.94 µM | [9] 0.139 µM
inactive: [16] | [17] | [7] | [11] | [14] | [15] | [2]

COc1ccc(-c2ccccc2)cc1NNC(=O)OC(C)C
inactive: AR (gene 367)

Clc1cccc(C(Cl)(Cl)Cl)n1
inactive: AR (gene 367)

COP(=S)(OC)Oc1ccc([N+](=O)[O-])c(C)c1
active: [3] 64 µM | [6] 64.4 µM | [8] 100 µM | [9] 27.4 µM | [2] 31.9 µM
not listed: AR (gene 367) | [10] | [16]
inactive: all other assays above

CC1(C)CCC(=Cc2ccc(Cl)cc2)C1(O)Cn1cncn1 (stereo not given)
active: AR (gene 367) 13.1 µM | [3] 46.6 µM | [9] 5.78 µM
not listed: [1] | [7] | [19]
inactive: all other assays above

CCOc1cc(C(C)(C)C)ccc1C1COC(c2c(F)cccc2F)=N1 (stereo not given)
active: AR (gene 367) 13.2 µM
